# Experimental data published in article PMC7862700, “An all-to-all approach to the identification of sequence-specific readers for epigenetic DNA modifications on cytosine”.
# Tests used:
# Test in all cases: DAPPL (digital affinity profiling via proximity ligation, sequencing); 10 mM Tris-HCl pH 7.5, 50 mM NaCl, 1 mM DTT, 4% glycerol, room temperature, 30 min; GST-TFs on glutathione beads, 16-mer random dsDNA library, 0.1% formaldehyde crosslink after washing; high values mean tight binding
# FLI1 = target: T1, FLI1 (Homo sapiens, UniProt Q01543 1-452); conditions: protein: recombinant; tags: N-terminal GST; dsDNA, one strand shown
# T1 sequence: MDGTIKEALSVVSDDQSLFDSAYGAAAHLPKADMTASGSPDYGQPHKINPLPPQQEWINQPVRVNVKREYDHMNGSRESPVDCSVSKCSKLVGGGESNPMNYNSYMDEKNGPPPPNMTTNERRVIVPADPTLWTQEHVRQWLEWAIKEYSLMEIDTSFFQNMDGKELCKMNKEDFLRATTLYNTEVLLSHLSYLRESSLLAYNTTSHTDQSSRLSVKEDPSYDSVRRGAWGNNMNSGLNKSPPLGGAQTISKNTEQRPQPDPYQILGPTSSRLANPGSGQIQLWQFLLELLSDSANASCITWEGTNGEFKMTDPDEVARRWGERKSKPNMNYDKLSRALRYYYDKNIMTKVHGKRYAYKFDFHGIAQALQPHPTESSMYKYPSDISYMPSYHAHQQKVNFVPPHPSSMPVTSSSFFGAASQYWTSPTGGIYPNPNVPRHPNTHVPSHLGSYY
# In short: (§1)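 Binding signal is given per hexamer as its read frequency for a factor divided by its frequency in the tag-only sample. GST-fused human transcription factors were expressed in yeast, captured on glutathione beads, barcoded with DNA and pooled with that sample, then incubated with 200 nmole of a 16-mer random double-stranded DNA library in Tris/NaCl/DTT/glycerol buffer for 30 min at room temperature. The pools were then washed, crosslinked, proximity-ligated, amplified by PCR and sequenced on an Illumina NextSeq500.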
# ELK1 = target: T2, ELK1 (Homo sapiens, UniProt P19419 1-428); conditions: protein: recombinant; tags: N-terminal GST; dsDNA, one strand shown
# T2 sequence: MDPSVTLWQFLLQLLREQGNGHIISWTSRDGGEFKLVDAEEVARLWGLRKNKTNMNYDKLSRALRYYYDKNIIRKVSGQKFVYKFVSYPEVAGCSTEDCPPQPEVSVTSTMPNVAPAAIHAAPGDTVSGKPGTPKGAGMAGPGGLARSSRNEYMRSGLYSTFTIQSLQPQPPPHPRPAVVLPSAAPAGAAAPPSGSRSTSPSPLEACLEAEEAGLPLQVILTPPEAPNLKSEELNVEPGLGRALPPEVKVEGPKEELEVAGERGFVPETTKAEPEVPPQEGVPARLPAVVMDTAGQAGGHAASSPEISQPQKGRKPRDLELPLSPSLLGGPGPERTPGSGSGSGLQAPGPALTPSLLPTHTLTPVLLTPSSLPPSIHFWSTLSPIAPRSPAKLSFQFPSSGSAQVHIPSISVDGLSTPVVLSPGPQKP
# In short: as §1
# GABPA = target: T3, GABPA (Homo sapiens, UniProt Q06546 1-454); conditions: protein: recombinant; tags: N-terminal GST; dsDNA, one strand shown
# T3 sequence: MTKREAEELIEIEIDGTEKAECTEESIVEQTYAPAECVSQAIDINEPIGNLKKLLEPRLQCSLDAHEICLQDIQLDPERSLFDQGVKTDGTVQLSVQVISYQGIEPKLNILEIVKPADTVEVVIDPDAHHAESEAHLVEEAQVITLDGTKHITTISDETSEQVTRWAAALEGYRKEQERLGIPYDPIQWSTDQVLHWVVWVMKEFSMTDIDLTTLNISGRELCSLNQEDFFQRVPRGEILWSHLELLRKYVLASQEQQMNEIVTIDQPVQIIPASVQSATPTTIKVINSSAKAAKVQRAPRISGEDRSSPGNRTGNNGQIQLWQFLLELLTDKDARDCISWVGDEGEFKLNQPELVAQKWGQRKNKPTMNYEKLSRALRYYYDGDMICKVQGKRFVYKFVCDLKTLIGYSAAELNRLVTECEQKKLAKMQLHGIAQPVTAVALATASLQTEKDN
# In short: as §1
# ERG = target: T4, ERG (Homo sapiens, UniProt P11308 1-479); conditions: protein: recombinant; tags: N-terminal GST; dsDNA, one strand shown
# T4 sequence: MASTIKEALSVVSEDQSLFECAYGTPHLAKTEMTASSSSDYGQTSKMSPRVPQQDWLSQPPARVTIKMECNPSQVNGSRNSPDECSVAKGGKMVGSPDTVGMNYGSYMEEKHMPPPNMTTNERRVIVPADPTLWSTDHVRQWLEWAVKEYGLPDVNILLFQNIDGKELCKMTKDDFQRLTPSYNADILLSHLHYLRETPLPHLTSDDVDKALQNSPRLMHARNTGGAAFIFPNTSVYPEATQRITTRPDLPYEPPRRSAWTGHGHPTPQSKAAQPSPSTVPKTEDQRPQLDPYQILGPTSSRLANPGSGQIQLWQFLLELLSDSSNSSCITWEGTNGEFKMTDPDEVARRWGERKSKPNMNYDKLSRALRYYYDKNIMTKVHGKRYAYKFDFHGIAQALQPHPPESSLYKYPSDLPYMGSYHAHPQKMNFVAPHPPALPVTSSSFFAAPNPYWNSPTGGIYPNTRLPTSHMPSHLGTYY
# In short: as §1
# ELF1 = ELF1 (Homo sapiens, UniProt P32519 1-619); conditions: protein: recombinant; tags: N-terminal GST; dsDNA, one strand shown
# In short: as §1
# EHF = target: T5, EHF (Homo sapiens, UniProt Q9NZC4 1-300); conditions: protein: recombinant; tags: N-terminal GST; dsDNA, one strand shown
# T5 sequence: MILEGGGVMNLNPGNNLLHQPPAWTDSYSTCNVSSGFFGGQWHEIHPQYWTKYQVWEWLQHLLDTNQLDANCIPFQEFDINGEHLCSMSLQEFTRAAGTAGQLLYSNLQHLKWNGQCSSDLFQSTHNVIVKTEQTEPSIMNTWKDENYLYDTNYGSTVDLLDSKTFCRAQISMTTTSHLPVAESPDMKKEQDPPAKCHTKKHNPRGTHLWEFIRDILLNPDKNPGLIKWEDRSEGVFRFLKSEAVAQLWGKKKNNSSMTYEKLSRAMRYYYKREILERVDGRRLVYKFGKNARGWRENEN
# In short: as §1
# SPI1 = SPI1 (Homo sapiens, UniProt P17947 1-270); conditions: protein: recombinant; tags: N-terminal GST; dsDNA, one strand shown
# In short: as §1
# SPIB = SPIB (Homo sapiens, UniProt Q01892 1-262); conditions: protein: recombinant; tags: N-terminal GST; dsDNA, one strand shown
# In short: as §1
# ELK3 = target: T6, ELK3 (Homo sapiens, UniProt P41970 1-407); conditions: protein: recombinant; tags: N-terminal GST; dsDNA, one strand shown
# T6 sequence: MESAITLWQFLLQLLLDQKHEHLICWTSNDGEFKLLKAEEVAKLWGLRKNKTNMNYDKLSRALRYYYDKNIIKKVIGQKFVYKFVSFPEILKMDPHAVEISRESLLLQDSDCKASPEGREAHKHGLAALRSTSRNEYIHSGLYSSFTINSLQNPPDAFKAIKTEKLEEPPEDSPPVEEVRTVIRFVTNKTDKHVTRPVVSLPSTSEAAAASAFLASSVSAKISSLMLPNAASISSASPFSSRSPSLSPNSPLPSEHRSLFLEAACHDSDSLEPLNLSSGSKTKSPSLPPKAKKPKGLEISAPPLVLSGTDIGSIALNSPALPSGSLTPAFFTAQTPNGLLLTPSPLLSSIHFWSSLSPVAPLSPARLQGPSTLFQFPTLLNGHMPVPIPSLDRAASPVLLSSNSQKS
# In short: as §1
# FEV = target: T7, FEV (Homo sapiens, UniProt Q99581 1-238); conditions: protein: recombinant; tags: N-terminal GST; dsDNA, one strand shown
# T7 sequence: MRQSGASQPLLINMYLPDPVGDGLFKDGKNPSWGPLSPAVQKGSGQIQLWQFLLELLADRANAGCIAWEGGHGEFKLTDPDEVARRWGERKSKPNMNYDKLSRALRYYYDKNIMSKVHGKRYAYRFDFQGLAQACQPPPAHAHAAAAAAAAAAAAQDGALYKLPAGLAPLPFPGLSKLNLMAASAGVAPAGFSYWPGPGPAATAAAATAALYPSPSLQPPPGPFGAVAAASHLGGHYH
# In short: as §1
# ETV5 = ETV5 (Homo sapiens, UniProt P41161 1-510); conditions: protein: recombinant; tags: N-terminal GST; dsDNA, one strand shown
# In short: as §1
# HSF1 = HSF1 (Homo sapiens, UniProt Q00613 1-529); conditions: protein: recombinant; tags: N-terminal GST; chain copies: 3; dsDNA, one strand shown
# In short: as §1
# SPIC = target: T8, SPIC (Homo sapiens, UniProt Q8N5J4 1-248); conditions: protein: recombinant; tags: N-terminal GST; dsDNA, one strand shown
# T8 sequence: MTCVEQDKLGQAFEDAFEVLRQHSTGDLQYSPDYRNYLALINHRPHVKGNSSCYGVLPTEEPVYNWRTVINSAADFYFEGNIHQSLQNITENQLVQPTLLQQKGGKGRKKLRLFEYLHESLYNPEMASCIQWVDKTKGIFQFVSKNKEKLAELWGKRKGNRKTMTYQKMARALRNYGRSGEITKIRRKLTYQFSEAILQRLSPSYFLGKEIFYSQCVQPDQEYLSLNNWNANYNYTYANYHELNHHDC
# In short: as §1
# ELF4 = ELF4 (Homo sapiens, UniProt Q99607 1-663); conditions: protein: recombinant; tags: N-terminal GST; dsDNA, one strand shown
# In short: as §1
# ELK4 = target: T9, ELK4 (Homo sapiens, UniProt P28324-2 1-405); conditions: protein: recombinant; tags: N-terminal GST; dsDNA, one strand shown
# T9 sequence: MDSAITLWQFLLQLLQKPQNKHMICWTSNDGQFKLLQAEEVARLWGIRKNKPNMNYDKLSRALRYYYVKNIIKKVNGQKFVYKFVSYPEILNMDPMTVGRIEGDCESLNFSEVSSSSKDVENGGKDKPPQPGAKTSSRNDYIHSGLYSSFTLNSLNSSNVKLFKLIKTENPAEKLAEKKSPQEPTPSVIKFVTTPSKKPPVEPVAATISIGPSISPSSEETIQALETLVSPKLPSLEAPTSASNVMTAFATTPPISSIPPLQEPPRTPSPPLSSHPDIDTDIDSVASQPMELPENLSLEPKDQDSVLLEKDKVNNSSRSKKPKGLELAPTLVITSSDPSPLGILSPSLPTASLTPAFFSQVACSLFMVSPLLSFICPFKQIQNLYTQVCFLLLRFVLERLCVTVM
# In short: as §1
# ETV2 = target: T10, ETV2 (Homo sapiens, UniProt O00321 1-342); conditions: protein: recombinant; tags: N-terminal GST; dsDNA, one strand shown
# T10 sequence: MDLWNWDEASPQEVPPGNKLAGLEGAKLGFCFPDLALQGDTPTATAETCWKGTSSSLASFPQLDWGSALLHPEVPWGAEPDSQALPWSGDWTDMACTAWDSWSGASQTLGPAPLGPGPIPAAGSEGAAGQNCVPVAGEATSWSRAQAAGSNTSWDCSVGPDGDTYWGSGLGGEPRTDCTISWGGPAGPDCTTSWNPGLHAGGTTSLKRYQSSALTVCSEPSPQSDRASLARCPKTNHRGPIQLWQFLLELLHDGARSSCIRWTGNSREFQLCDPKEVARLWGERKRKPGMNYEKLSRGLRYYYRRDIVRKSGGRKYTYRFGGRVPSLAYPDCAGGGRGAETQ
# In short: as §1
# ELF3 = target: T11, ELF3 (Homo sapiens, UniProt P78545 1-371); conditions: protein: recombinant; tags: N-terminal GST; dsDNA, one strand shown
# T11 sequence: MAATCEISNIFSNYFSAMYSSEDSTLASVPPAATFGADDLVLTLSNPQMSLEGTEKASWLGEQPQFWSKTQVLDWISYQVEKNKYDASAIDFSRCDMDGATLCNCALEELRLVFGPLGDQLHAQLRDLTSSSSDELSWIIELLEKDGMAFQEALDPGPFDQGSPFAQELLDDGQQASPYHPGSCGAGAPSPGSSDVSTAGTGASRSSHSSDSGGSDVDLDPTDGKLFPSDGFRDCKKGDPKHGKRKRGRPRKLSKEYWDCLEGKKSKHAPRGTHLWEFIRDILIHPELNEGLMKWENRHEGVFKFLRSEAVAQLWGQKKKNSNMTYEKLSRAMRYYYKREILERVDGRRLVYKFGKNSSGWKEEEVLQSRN
# In short: as §1
# CRX = CRX (Homo sapiens, UniProt O43186 1-299); conditions: protein: recombinant; tags: N-terminal GST; dsDNA, one strand shown
# In short: as §1
# ETV1 = ETV1 (Homo sapiens, UniProt P50549 1-477); conditions: protein: recombinant; tags: N-terminal GST; dsDNA, one strand shown
# In short: as §1
# Chain of ELF4 (Q99607 whole entry): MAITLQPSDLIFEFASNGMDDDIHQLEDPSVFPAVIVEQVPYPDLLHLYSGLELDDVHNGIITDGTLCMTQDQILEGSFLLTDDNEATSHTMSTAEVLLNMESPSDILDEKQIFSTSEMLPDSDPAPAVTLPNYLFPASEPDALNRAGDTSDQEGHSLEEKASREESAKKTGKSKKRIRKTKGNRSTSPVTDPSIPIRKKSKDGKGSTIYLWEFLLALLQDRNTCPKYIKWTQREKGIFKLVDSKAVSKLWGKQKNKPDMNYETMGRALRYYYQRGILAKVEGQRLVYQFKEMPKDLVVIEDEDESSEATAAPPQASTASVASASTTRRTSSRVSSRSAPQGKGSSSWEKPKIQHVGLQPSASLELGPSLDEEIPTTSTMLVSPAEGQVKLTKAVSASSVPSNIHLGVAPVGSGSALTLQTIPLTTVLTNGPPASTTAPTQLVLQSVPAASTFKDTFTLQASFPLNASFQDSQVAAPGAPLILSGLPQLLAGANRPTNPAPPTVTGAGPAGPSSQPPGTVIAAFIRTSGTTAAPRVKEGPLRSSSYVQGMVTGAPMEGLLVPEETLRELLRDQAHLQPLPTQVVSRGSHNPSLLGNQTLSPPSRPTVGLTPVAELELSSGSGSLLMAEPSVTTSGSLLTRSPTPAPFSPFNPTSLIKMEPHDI
# Chain of ETV1 (P50549 whole entry): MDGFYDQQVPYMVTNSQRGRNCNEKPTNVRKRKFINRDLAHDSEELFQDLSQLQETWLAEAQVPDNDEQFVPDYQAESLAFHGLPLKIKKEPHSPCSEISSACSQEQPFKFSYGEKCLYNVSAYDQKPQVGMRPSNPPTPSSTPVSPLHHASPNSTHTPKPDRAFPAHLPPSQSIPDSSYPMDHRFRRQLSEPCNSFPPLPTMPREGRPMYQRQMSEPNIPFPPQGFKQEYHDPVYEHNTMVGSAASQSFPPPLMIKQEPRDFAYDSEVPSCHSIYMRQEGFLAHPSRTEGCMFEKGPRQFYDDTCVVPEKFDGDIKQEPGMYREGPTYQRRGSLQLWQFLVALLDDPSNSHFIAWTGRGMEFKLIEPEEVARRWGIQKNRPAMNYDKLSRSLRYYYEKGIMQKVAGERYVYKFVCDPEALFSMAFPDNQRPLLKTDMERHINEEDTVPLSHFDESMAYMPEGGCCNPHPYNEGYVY
# Chain of SPIB (Q01892 whole entry): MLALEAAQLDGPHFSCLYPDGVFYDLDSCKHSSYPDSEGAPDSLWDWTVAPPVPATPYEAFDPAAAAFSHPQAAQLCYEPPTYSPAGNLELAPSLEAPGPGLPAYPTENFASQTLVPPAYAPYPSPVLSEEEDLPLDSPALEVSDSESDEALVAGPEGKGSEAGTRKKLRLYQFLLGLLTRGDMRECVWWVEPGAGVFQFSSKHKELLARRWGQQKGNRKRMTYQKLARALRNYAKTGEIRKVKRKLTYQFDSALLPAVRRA
# Chain of ELF1 (P32519 whole entry): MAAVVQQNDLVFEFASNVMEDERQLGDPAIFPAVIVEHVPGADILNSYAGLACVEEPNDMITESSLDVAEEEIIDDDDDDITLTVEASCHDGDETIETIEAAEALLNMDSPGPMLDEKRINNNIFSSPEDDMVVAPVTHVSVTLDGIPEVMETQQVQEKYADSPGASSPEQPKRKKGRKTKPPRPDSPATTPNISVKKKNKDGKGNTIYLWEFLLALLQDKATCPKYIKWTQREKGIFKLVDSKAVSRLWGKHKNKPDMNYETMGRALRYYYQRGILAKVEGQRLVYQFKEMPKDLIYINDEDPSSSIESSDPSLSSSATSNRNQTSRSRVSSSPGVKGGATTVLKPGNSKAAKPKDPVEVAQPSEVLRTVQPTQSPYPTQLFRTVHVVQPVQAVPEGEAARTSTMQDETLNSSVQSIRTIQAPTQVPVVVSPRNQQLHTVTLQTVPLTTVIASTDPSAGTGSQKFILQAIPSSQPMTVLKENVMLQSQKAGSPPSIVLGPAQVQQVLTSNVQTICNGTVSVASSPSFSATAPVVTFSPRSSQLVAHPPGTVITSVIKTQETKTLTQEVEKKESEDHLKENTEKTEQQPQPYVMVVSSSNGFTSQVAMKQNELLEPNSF
# Chain of HSF1 (Q00613 whole entry): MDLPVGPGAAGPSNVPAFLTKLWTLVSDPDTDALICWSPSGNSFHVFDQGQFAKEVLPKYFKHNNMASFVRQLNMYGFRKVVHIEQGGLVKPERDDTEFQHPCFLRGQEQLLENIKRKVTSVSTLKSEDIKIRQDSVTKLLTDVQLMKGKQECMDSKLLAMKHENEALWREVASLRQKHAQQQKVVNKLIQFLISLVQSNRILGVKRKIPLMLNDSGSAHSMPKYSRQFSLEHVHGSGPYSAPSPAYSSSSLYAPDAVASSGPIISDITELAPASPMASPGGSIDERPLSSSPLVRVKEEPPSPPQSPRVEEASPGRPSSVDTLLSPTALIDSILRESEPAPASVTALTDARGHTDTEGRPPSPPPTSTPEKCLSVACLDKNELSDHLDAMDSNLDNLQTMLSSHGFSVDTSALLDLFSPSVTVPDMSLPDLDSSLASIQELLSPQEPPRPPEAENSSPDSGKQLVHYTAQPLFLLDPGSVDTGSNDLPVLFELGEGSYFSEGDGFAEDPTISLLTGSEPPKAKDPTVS
# Chain of CRX (O43186 whole entry): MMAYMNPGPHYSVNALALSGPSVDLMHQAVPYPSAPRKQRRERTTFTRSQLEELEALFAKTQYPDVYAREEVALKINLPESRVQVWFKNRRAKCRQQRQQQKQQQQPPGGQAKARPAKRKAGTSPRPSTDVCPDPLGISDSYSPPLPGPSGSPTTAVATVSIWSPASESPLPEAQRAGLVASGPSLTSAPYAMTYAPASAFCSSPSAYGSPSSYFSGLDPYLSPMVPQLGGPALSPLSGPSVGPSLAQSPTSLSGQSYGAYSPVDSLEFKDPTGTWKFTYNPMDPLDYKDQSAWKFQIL
# Chain of ETV5 (P41161 whole entry): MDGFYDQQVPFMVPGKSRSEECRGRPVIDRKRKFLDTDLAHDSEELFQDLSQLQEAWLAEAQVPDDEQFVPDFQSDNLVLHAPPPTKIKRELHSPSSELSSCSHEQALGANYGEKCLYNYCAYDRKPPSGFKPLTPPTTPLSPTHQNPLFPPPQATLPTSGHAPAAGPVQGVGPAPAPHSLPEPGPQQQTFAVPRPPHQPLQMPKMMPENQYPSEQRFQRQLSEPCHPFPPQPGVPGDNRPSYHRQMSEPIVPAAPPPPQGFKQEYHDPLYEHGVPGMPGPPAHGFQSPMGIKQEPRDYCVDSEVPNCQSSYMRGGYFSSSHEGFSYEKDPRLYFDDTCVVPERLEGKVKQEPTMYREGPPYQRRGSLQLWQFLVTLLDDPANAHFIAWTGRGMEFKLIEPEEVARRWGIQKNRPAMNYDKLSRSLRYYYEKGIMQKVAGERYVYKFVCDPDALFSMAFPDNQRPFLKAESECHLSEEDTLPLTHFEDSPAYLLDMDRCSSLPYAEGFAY
sequence,measurement,setting,value
TTCATG,binding signal,FLI1,"1.35 fold enrichment (6-mer frequency, TF over GST control)"
same,binding signal,ELK1,"1.26 fold enrichment (6-mer frequency, TF over GST control)"
same,binding signal,GABPA,"1.35 fold enrichment (6-mer frequency, TF over GST control)"
same,binding signal,ERG,"1.28 fold enrichment (6-mer frequency, TF over GST control)"
same,binding signal,ELF1,"1.33 fold enrichment (6-mer frequency, TF over GST control)"
same,binding signal,EHF,"1.29 fold enrichment (6-mer frequency, TF over GST control)"
same,binding signal,SPI1,"1.32 fold enrichment (6-mer frequency, TF over GST control)"
same,binding signal,SPIB,"1.34 fold enrichment (6-mer frequency, TF over GST control)"
same,binding signal,ELK3,"1.22 fold enrichment (6-mer frequency, TF over GST control)"
same,binding signal,FEV,"1.23 fold enrichment (6-mer frequency, TF over GST control)"
same,binding signal,ETV5,"1.27 fold enrichment (6-mer frequency, TF over GST control)"
same,binding signal,HSF1,"1.23 fold enrichment (6-mer frequency, TF over GST control)"
same,binding signal,SPIC,"1.35 fold enrichment (6-mer frequency, TF over GST control)"
same,binding signal,ELF4,"1.33 fold enrichment (6-mer frequency, TF over GST control)"
same,binding signal,ELK4,"1.32 fold enrichment (6-mer frequency, TF over GST control)"
same,binding signal,ETV2,"1.26 fold enrichment (6-mer frequency, TF over GST control)"
same,binding signal,ELF3,"1.27 fold enrichment (6-mer frequency, TF over GST control)"
same,binding signal,CRX,"1.16 fold enrichment (6-mer frequency, TF over GST control)"
same,binding signal,ETV1,"1.29 fold enrichment (6-mer frequency, TF over GST control)"
